Test results as given in PubChem BioAssay (Tox21).
Records with an inconclusive call do not appear. Activity calls are given as the source filed them. Unless noted, the call rests on the fitted dose curve; in most records, active means well fitted curve in the direction sought with a large enough effect in the repeat runs; inconclusive means weak or mixed curves; inactive means no such curve, though single readings can be large; an effect the other way counts as inactive or inconclusive.

Key:
[1] = target: Bile acid receptor (Homo sapiens) (UniProt Q96RI1); assay: qHTS assay to identify small molecule antagonists of the farnesoid-X-receptor (FXR) signaling pathway (AID 743217; active means well fitted inhibition curve with a large enough effect in the signal ratio in the repeat runs, not every such curve was filed as active; the % refers to the signal ratio)
Bile acid receptor (Homo sapiens), sequence (Q96RI1 whole entry, looked up): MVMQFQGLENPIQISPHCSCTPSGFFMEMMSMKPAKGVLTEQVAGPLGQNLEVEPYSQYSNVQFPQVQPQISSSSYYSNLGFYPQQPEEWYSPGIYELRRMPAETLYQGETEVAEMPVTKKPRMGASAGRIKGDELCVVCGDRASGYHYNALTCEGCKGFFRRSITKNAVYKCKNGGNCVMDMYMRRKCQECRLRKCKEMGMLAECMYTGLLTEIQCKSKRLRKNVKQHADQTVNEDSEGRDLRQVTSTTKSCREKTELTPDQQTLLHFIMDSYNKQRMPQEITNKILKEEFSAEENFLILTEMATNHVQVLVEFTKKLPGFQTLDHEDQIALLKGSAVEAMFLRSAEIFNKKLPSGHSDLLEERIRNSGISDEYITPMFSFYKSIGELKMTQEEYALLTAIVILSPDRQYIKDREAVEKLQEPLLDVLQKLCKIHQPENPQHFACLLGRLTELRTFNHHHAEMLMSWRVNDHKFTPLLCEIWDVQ
In short: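 Antagonist mode against 50 uM (final) chenodeoxycholic acid stimulation in FXR-bla HEK 293T cells, 16 h at 37 °C. Inhibition detected as reduced beta-lactamase activity via LiveBLAzer B/G FRET fluorescence after 2 h at room temperature.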

[2] = qHTS assay to identify small molecule agonists of the farnesoid-X-receptor (FXR) signaling pathway - cell viability counter screen (AID 743218); further: nearly all actives have a fitted effect of over 45% in size
In short: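 Cytotoxicity counter-screen run in parallel, same wells: FXR-UAS-bla HEK 293T cells dosed 16 h at 37 C, viability read by CellTiter-Glo luminescence after 30 min at room temperature.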

[3] = target: Bile acid receptor (Homo sapiens) (UniProt Q96RI1); assay: qHTS assay to identify small molecule agonists of the farnesoid-X-receptor (FXR) signaling pathway (AID 743220; active means well fitted activation curve with a large enough effect in the signal ratio in the repeat runs, not every such curve was filed as active; the % refers to the signal ratio)
In short: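 Beta-lactamase reporter under UAS control in GeneBLAzer FXR HEK 293T cells (5000/well) measured with LiveBLAzer FRET substrate after 2 h at room temperature. Compound exposure lasted 16 h at 37C.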

[4] = qHTS assay to identify small molecule antagonists of the farnesoid-X-receptor (FXR) signaling pathway - cell viability counter screen (AID 743221; active means well fitted cell-killing curve with a large enough effect in the repeat runs, not every such curve was filed as active; further: nearly all actives have a fitted effect of over 50% in size)
In short: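 Cytotoxicity counter screen run in the FXR-bla reporter wells: HEK 293T cells exposed to compound with 50 uM (final) chenodeoxycholic acid for 16 h, 37 C, then viability measured by CellTiter-Glo luminescence after 30 min, room temperature.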

[5] = target: Vitamin D3 receptor (Homo sapiens) (UniProt P11473); assay: qHTS assay to identify small molecule agonists of the vitamin D receptor (VDR) signaling pathway (AID 743222; calls by dose curve)
Vitamin D3 receptor (Homo sapiens), sequence (P11473 whole entry, looked up): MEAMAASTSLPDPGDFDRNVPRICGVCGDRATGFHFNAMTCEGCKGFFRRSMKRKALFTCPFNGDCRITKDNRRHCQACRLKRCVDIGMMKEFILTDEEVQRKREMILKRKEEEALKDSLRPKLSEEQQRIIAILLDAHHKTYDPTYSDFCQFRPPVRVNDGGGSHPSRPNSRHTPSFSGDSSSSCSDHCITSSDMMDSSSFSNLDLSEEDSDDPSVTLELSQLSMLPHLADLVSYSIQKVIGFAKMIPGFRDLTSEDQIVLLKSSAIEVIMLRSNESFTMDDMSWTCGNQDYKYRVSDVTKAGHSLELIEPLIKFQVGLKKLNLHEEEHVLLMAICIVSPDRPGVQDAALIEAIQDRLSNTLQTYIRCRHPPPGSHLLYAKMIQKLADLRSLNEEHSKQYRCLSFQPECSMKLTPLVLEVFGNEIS
In short: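 Quantitative HTS agonist-mode screen: compounds in DMSO were pin-transferred onto VDR-bla cells and incubated 16 h at 37C, 5% CO2. Reporter activity was detected with LiveBLAzer B/G FRET substrate after 2 h at room temperature.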

[6] = target: Vitamin D3 receptor (Homo sapiens) (UniProt P11473); assay: qHTS assay to identify small molecule antagonists of the vitamin D receptor (VDR) signaling pathway (AID 743223; active means well fitted inhibition curve with a large enough effect in the signal ratio in the repeat runs, not every such curve was filed as active; the % refers to the signal ratio)
In short: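 Antagonist mode: compound added to VDR-bla cells alongside agonist 1alpha,25-dihydroxyvitamin D3 (3 nM final), incubation 16 h at 37C. Read-out is LiveBLAzer FRET fluorescence, 2 h at room temperature.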

[7] = qHTS assay to identify small molecule agonists of the vitamin D receptor (VDR) signaling pathway - cell viability counter screen (AID 743224); further: series mostly up to about 63 µM; nearly all actives have a fitted effect of over 50% in size
In short: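 Viability is measured in the same wells as the VDR-bla reporter assay: after 16 h compound treatment and 2 h substrate loading, CellTiter-Glo is added and luminescence read 30 min later.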

[8] = qHTS assay to identify small molecule agonists of the NFkB signaling pathway (AID 1159509; active means well fitted curve in the direction sought with a large enough effect in the signal ratio in the repeat runs, not every such curve was filed as active; the % refers to the signal ratio; further: series mostly up to about 61 µM)
In short: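 NFkB-bla ME-180 cells carry a beta-lactamase reporter under an NF-kB response element. They were plated overnight, then exposed to compounds for 5 h at 37 C. Read-out is LiveBLAzer FRET after 1.5 hr at room temperature (405 nm excitation; 460/530 nm emission).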

[9] = qHTS assay to identify small molecule agonists of the NFkB signaling pathway - cell viability counter screen (AID 1159515; calls by dose curve; further: series mostly up to about 61 µM; nearly all actives have a fitted effect of over 55% in size)
In short: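 Multiplexed viability readout: after the 5 hr compound exposure and 1.5 hr FRET substrate step, CellTiter-Glo reagent went into the same NFkB-bla ME-180 wells; ATP luminescence was measured after 30 min at room temperature.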

[10] = qHTS assay to identify small molecule agonists of the endoplasmic reticulum stress response signaling pathway (AID 1159516; active means well fitted activation curve with a large enough effect in the signal ratio in the repeat runs, not every such curve was filed as active; the % refers to the signal ratio)
In short: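 Tox21 10K library screened in quantitative HTS format on ESRE-bla HeLa cells, a beta-lactamase reporter under ER stress response element control; 5 hr treatment, FRET read.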

[11] = qHTS assay to identify small molecule agonists of the endoplasmic reticulum stress response signaling pathway - cell viability counter screen (AID 1159517; calls by dose curve; further: series mostly up to about 61 µM; nearly all actives have a fitted effect of over 50% in size)
In short: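 CellTiter-Glo was added to wells already read for beta-lactamase FRET, and luminescence was recorded 30 min later. Cells: ESRE-bla HeLa, 1,500 per well, compound exposure 5 hr at 37 C.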

[12] = qHTS assay to identify small molecule antagonists of the retinoid-related orphan receptor gamma (ROR-gamma) signaling pathway - cell viability counter screen (AID 1159520); further: nearly all actives have a fitted effect of over 50% in size
In short: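 Tet-on ROR gamma CHO cells (1,000/well) were plated 4 hr, given compounds in DMSO for 2 hr at 37 C, then induced with 1 uM final doxycycline for 16 hr. Viability was read as ATP by CellTiter-Glo luminescence after 30 min.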

[13] = target: Nuclear receptor ROR-gamma (Homo sapiens) (UniProt P51449); assay: qHTS assay to identify small molecule antagonists of the retinoid-related orphan receptor gamma (ROR-gamma) signaling pathway (AID 1159521)
In short: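 Antagonist read-out: drop in luminescence (ONE-Glo) from an RORE-LUC reporter in CHO cells with doxycycline-inducible ROR-gamma; 2 hr compound pretreatment, 1 uM doxycycline, 16 hr incubation at 37 C.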

[14] = qHTS assay to identify small molecule agonists of the AP-1 signaling pathway - cell viability counter screen (AID 1159525; calls by dose curve; further: nearly all actives have a fitted effect of over 55% in size)
In short: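 ME-180 AP-1-bla, 2500 cells/well, Opti-MEM + 0.5% dialyzed FBS; overnight 37 °C; cpd 15-pt titration, 5 h 37 °C; CellTiter-Glo 30 min RT; luminescence read; normalised to TOAB and DMSO controls.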

[15] = qHTS assay to identify small molecule agonists of the AP-1 signaling pathway (AID 1159526; calls by dose curve)
[16] = qHTS assay to identify small molecule agonists of the peroxisome proliferator-activated receptor delta (PPARd) signaling pathway - cell viability counter screen (AID 743211); further: nearly all actives have a fitted effect of over 55% in size
In short: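 Viability was measured as CellTiter-Glo luminescence (30 min, room temperature) in the same wells as the beta-lactamase readout. GeneBLAzer PPARd UAS-bla HEK293H cells received compound after 5 h plating and were incubated 17 h at 37 C.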

[17] = target: Peroxisome proliferator-activated receptor delta (Homo sapiens) (UniProt Q03181); assay: qHTS assay to identify small molecule agonists of the peroxisome proliferator-activated receptor delta (PPARd) signaling pathway (AID 743212; calls by dose curve)
Peroxisome proliferator-activated receptor delta (Homo sapiens), sequence (Q03181 whole entry, looked up): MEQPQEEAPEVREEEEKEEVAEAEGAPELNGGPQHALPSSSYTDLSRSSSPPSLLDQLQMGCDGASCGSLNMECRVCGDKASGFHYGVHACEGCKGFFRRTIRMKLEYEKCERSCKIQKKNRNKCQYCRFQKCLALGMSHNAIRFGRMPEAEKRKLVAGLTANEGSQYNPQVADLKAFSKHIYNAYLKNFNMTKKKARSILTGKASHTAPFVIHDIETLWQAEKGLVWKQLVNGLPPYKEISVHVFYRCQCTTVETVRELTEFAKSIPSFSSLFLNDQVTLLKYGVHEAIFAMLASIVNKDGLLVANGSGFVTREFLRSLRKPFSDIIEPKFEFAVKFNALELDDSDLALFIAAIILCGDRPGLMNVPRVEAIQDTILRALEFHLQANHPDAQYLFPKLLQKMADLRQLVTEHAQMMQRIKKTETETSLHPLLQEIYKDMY
In short: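 A PPARd-bla HEK293H line with beta-lactamase under an Upstream Activator Sequence is treated with compounds at 37 C. Substrate loading for 2 h at room temperature precedes the fluorescence measurement.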

[18] = qHTS assay to identify small molecule antagonists of the peroxisome proliferator-activated receptor delta (PPARd) signaling pathway - cell viability counter screen (AID 743213); further: nearly all actives have a fitted effect of over 50% in size
In short: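 In this counter screen, HEK293H cells carrying a UAS-beta-lactamase reporter are co-treated with test compounds and 300 nM L165041 (final) for 17 h at 37 C; cell viability is quantified by CellTiter-Glo luminescence.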

[19] = target: Peroxisome proliferator-activated receptor delta (Homo sapiens) (UniProt Q03181); assay: qHTS assay to identify small molecule antagonists of the peroxisome proliferator-activated receptor delta (PPARd) signaling pathway (AID 743215; active means well fitted inhibition curve with a large enough effect in the signal ratio in the repeat runs, not every such curve was filed as active; the % refers to the signal ratio;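 further: cells stimulated with agonist L165041 at 300 nM final during compound exposure; series mostly up to about 62 µM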)
In short: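 Inhibition of L165041-driven (300 nM final) PPARd signaling is scored in HEK293H UAS-bla cells. Exposure lasts 17 h at 37 C; beta-lactamase activity is then read by FRET substrate fluorescence after 2 h at room temperature.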

[20] = qHTS assay to identify small molecule antagonists of the vitamin D receptor (VDR) signaling pathway - cell viability counter screen (AID 743225); further: nearly all actives have a fitted effect of over 50% in size
In short: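 Cytotoxicity counter screen read by CellTiter-Glo luminescence (30 min, room temperature) in the same wells as the VDR-bla antagonist readout. HEK 293T VDR-UAS-bla cells had 16 h at 37C with compound and 3 nM (final) 1-alpha,25-dihydroxyvitamin D3, then 2 h with FRET substrate.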

Measured: Potency

Cc1cc(O)cc2c1O[C@](C)(CCC[C@H](C)CCC[C@H](C)CCCC(C)C)CC2
inactive: [1] | [2] | [3] | [4] | [5] | [6] | [7] | [8] | [9] | [10] | [11] | [12] | [13] | [14] | [15]

CC(C(=O)O)c1ccc(CC2CCCC2=O)cc1 (stereo unspecified)
inactive: [16] | [17] | [18] | [19] | [2] | [3] | [4] | [5] | [6] | [20] | [8] | [9] | [10] | [11] | [12] | [13] | [15]

CCCCNC(=O)NCCCC
inactive: [16] | [17] | [18] | [19] | [2] | [4] | [5] | [6] | [7] | [8] | [10] | [11] | [12] | [13] | [14] | [15]

CC(C)c1cc2c(cc1S(=O)(=O)O)[C@@]1(C)CCC[C@@](C)(C(=O)O)[C@@H]1CC2
inactive: [16] | [17] | [2] | [4] | [5] | [6] | [7] | [8] | [9] | [10] | [12] | [13] | [14] | [15]

C=CCOCC(CC)(CO)COCC=C
inactive: [16] | [17] | [18] | [19] | [2] | [4] | [6] | [7] | [20] | [8] | [9] | [10] | [12] | [13] | [14] | [15]

Nc1nc2c(ncn2COC(CO)CO)c(=O)[nH]1
inactive: [16] | [17] | [18] | [19] | [2] | [5] | [6] | [7] | [20] | [8] | [9] | [10] | [12] | [13] | [14] | [15]

C/C=C(\C)C#N
inactive: [16] | [17] | [18] | [2] | [5] | [6] | [7] | [20] | [8] | [9] | [10] | [12] | [13] | [14] | [15]

Cc1ccc(C#N)cc1
inactive: [16] | [17] | [18] | [19] | [1] | [2] | [3] | [4] | [5] | [7] | [20] | [8] | [10] | [11] | [12] | [13] | [14] | [15]

COc1nc(N)nc2c1ncn2[C@@H]1O[C@H](CO)[C@@H](O)[C@@H]1O
inactive: [16] | [2] | [5] | [6] | [7] | [20] | [8] | [9] | [10] | [12] | [13] | [14] | [15]

CC(=O)OCC(CCn1cnc2cnc(N)nc21)COC(C)=O
inactive: [16] | [17] | [18] | [19] | [2] | [4] | [5] | [6] | [7] | [20] | [8] | [9] | [10] | [12] | [13] | [14] | [15]

N=C(N)c1ccc(OCCCOc2ccc(C(=N)N)cc2)cc1
inactive: [16] | [17] | [18] | [19] | [2] | [4] | [5] | [6] | [7] | [20] | [8] | [10] | [11] | [12] | [13] | [14] | [15]

O=[N+]([O-])c1ccc(F)cc1F
inactive: [16] | [17] | [18] | [19] | [2] | [4] | [5] | [6] | [7] | [20] | [8] | [9] | [10] | [12] | [13] | [14] | [15]

C1OCOCO1
inactive: [16] | [17] | [18] | [19] | [1] | [2] | [3] | [4] | [7] | [20] | [8] | [10] | [11] | [12] | [13] | [14] | [15]

CCn1ccnc1CC1COc2ccccc2O1 (stereo unspecified)
inactive: [16] | [17] | [19] | [1] | [2] | [3] | [4] | [20] | [8] | [9] | [10] | [12] | [13] | [14] | [15]

CC(=O)Nc1c(I)cc(I)c(C(=O)O)c1I
inactive: [16] | [17] | [18] | [19] | [2] | [4] | [5] | [6] | [7] | [20] | [8] | [9] | [10] | [12] | [13] | [14] | [15]

Nc1cc(=O)[nH]c(N)n1
inactive: [16] | [18] | [1] | [3] | [4] | [5] | [6] | [7] | [20] | [8] | [9] | [10] | [12] | [13] | [14] | [15]
